In the library only some 12% were active in any assay of this set; here they are far more common.
USP17 inh: inhibitors of human USP17 deubiquitinase | Ubiquitin carboxyl-terminal hydrolase 17-like protein 5 (Homo sapiens), A8MUK1 | AID 1645855, 2021 | inhibition, % at 50 µM | purified USP17, Ub-rhodamine cleavage fluorescence, 3 h | 47,000 tested, 6.5% active
USP7 inh: inhibitors of human USP7 deubiquitinase; purified USP7, Ub-rhodamine cleavage fluorescence; inhibition, % at 20 µM; 47,000 tested, 0.3% active; AID 1645854, 2021
USP10 inh: inhibitors of human USP10 deubiquitinase | inhibition, % at 20 µM | Ubiquitin carboxyl-terminal hydrolase 10 (Homo sapiens), Q14694 | purified USP10, Ub-rhodamine fluorescence, 60 min | 47,000 tested, 1.1% active
Target sequence (Q14694 whole entry, looked up): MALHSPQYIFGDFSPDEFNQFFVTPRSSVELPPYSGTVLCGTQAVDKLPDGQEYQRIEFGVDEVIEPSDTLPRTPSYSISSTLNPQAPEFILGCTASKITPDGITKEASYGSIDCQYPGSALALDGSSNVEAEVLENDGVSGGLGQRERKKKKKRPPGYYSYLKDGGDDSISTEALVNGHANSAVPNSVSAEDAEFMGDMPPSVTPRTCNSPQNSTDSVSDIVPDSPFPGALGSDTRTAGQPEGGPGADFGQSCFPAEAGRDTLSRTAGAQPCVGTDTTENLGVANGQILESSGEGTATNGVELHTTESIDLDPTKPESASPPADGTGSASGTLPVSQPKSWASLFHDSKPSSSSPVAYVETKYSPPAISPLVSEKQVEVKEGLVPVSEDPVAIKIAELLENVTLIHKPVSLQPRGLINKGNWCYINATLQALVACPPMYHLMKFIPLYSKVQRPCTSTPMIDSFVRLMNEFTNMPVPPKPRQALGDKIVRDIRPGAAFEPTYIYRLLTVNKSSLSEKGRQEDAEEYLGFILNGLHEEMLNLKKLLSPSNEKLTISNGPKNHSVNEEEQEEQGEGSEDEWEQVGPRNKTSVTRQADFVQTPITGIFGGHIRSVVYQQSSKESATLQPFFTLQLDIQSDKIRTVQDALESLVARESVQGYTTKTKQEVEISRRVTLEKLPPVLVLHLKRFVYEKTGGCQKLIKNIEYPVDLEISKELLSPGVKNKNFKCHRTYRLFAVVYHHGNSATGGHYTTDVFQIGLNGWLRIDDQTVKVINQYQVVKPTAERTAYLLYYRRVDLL
UCHL1 inh: inhibitors of human UCHL1 deubiquitinase. Ubiquitin carboxyl-terminal hydrolase isozyme L1 (Homo sapiens), P09936. purified UCHL1, Ub-rhodamine cleavage fluorescence. inhibition, % at 20 µM. 47,000 tested, 0.2% active. AID 1645859, 2021
USP8 inh: inhibitors of human USP8 deubiquitinase | AID 1645853, 2021 | Ubiquitin carboxyl-terminal hydrolase 8 (Homo sapiens), P40818 | 47,000 tested, 4.2% active | inhibition, % at 20 µM | purified USP8, Ub-rhodamine cleavage fluorescence, 30 min
USP30 block: inhibitors of human USP30 deubiquitinase. purified USP30, Ub-rhodamine cleavage fluorescence. inhibition, % at 25 µM. 47,000 tested, 5.3% active. AID 1645860, 2021
The depositor's hits bear a star; x = no result shown. Rule as the data show it: active = inhibition above about 30%; inactive = the rest.

SMILES | USP17 inh | USP7 inh | USP10 inh | UCHL1 inh | USP8 inh | USP30 block
O=c1c2cnc(N3CCCC3)nc2ccn1-c1cccc(F)c1 | 14.9 | -0.1 | 2.5 | 1.6 | 7.5 | 22.2
C[C@H]1CN(C(=O)c2ccc3ccccc3n2)C[C@@H]1c1nc(-c2cccnc2)no1 | 2.1 | 1.0 | -1.5 | 4.6 | 1.5 | 15.1
CCC(C(=O)Nc1ncc2c(n1)CC(c1ccc(F)cc1)CC2=O)c1ccccc1 (centres undefined) | 19.7 | -12.3 | 7.7 | 8.2 | 19.3 | 33.8*
O=C1N(Cc2ccc(F)cc2)CCN1c1ccc2c(c1)CCC2 | 26.6 | -40.9 | 9.4 | 7.0 | 12.4 | 31.3*
O=C(CC1CCCC1)N1CCC(Oc2cc(N3CCCC3)ncn2)C1 (centres undefined) | -6.0 | -5.4 | -0.6 | -5.9 | -11.7 | -10.5
Cc1ccc(NC(=O)Nc2ccc(C)n(CC(=O)Nc3ccccc3)c2=O)cc1 | 89.2* | 20.5 | 39.1* | 2.2 | 44.9* | x
Cc1cccc(CNC(=O)C2CCCN(S(=O)(=O)N3CCOCC3)C2)c1 (centres undefined) | -1.2 | -1.3 | -1.2 | -2.5 | 1.2 | -0.2
O=C(c1cc(-c2ccccc2)n[nH]1)N1CCN(C2CCCCC2)CC1 | -4.4 | 3.1 | -2.5 | 0.5 | -0.2 | 18.3
CCN1CCN(C(=O)c2nnc(-c3ccc(S(=O)(=O)N4CCOCC4)cc3)o2)CC1 | 6.3 | 2.1 | -0.1 | 2.4 | 9.0 | 7.1
O=C(CSc1nnc2ccc(-c3ccc4c(c3)OCO4)nn12)NCC1CCCO1 (centres undefined) | x | 3.5 | 2.0 | 2.8 | 13.5 | 42.4*
CCOC(=O)Cn1c(=O)n(Cc2ccc3c(c2)OCO3)c(=O)c2ccc(C(=O)NC3CCCCC3)cc21 | 29.1 | 4.9 | 18.9 | -0.2 | 9.5 | 25.2
CCCc1cc(C2CCCN2C(=O)Cc2ccc(F)cc2Cl)no1 (centres undefined) | 11.0 | -51.9 | 2.6 | 3.5 | 8.5 | 14.5
O=C(Nc1ccccc1F)c1nc(-c2cn(-c3ccc(F)cc3)nn2)no1 | -3.8 | -13.0 | 25.5 | 11.1 | 90.4* | -17.3
CCC(=O)Nc1ccccc1-c1nc2ccccc2n(CC(=O)Nc2cc(OC)ccc2OC)c1=O | 45.1* | -2.4 | 0.9 | 4.3 | 10.7 | 85.3*
O=C(Nc1ccccc1)c1sccc1Oc1ccc([N+](=O)[O-])c(C(F)(F)F)c1 | -2.8 | -3.6 | 7.6 | 4.8 | 44.4* | 0.7
COc1ccc(C2c3c(C)nn(-c4ccccc4)c3N=C3C(=O)Nc4ccccc4N32)cc1 (centres undefined) | -15.4 | 3.0 | -6.7 | 2.3 | -4.2 | -36.4
CC(NC(=O)CSc1nnc2n(-c3ccccc3)c(=O)c3ccccc3n12)c1ccccc1 (centres undefined) | 12.2 | 4.9 | 3.5 | 5.0 | 35.8* | 48.1*
c1ccc(-c2noc(-c3cc(-c4ccncc4)nc4ccccc34)n2)nc1 | 53.2* | 1.1 | -2.1 | 1.1 | -7.0 | 14.3
COc1cc2c(cc1OC)CC(=O)N(Cc1c(F)cccc1Cl)C=C2 | 15.6 | 0.3 | 0.5 | 3.2 | 36.6* | 10.3
COc1cc(C2CC(=O)c3cnc(NC(=O)c4ccccc4Cl)nc3C2)cc(OC)c1OC (centres undefined) | 7.1 | -0.8 | -0.5 | 3.4 | 10.1 | 30.0
Cc1ccc(S(=O)(=O)N2CCN(S(=O)(=O)N3CCCCCC3)CC2)cc1 | 21.0 | 5.8 | 17.9 | 2.1 | 31.0* | 39.7*
COc1ccc(CNC(=O)c2nnc(C(=O)Nc3ccc(F)cc3)s2)cc1 | 7.9 | 9.1 | 17.3 | 2.3 | 21.0 | 17.0
Cc1c(C(=O)CSc2ncnc3c2oc2ccccc23)c2ccccc2n1C | 21.1 | 9.3 | 4.0 | 3.8 | 7.9 | 16.1
COc1ccc(CCNC(=O)COc2cc(C)c3ccc(OC)cc3n2)cc1 | 45.6* | -2.0 | -2.2 | -1.6 | -16.3 | -31.2
COC(=O)CSc1nc2ccccc2c(=O)n1Cc1ccco1 | 6.1 | -0.6 | 0.0 | 1.9 | 10.5 | 8.0
SMILES | USP17 inh | USP7 inh | USP10 inh | UCHL1 inh | USP8 inh | USP30 block
COC(=O)c1cc(NC(=O)Nc2cccc(Cl)c2)cc(C(=O)OC)c1 | 21.8 | 13.6 | 18.6 | 9.3 | 6.6 | 28.2
O=C(CCCn1c(=O)c2ccccc2n(CC(=O)Nc2ccc(Br)cc2F)c1=O)NCc1ccccc1Cl | 40.7* | -0.3 | -2.9 | -0.3 | 0.9 | -14.5
CC(=O)c1cccc(NC(=O)c2cnc(N3CCCCC3)nc2C)c1 | 4.0 | -7.3 | 0.5 | 3.9 | 6.8 | -0.2
O=C1CN(C(=O)COC(=O)Cc2c(Cl)cccc2Cl)c2ccccc2N1 | -1.7 | -0.4 | -4.2 | -0.2 | 8.0 | -5.2
Cc1ccccc1C(=O)Nc1ccc(Cc2ccc(NC(=O)c3ccccc3C)c(O)c2)cc1O | 55.4* | 4.1 | 1.9 | 0.0 | 42.6* | -158.0
COc1ccc(NC(=O)CCN(c2ccc(C)cc2)S(=O)(=O)c2ccc(C)cc2)cc1Cl | -2.5 | 3.2 | 7.0 | 0.0 | -2.1 | -1.8
N#Cc1ccc(Oc2ccc(S(=O)(=O)N3CCOCC3)cc2[N+](=O)[O-])cc1 | -17.4 | -17.8 | -0.4 | -0.9 | -138.2 | -3.8
Cc1cc(F)ccc1NC(=O)Cc1nnc(-c2ccc3ncccc3c2)o1 | 15.1 | 4.7 | -3.2 | -0.7 | 46.9* | -19.7
Cc1nn(-c2ccccc2)c2c1C(c1ccco1)c1c(ncn3nc(CO/N=C/c4ccccc4Cl)nc13)O2 (centres undefined) | -0.9 | -4.9 | -2.1 | -5.7 | 0.0 | -10.5
CCn1cnc2c1c(=O)n(CC(=O)NCc1ccccc1Cl)c(=O)n2Cc1ccccc1 | 55.3* | -11.7 | -4.3 | -3.6 | -5.1 | 18.8
COc1ccc(-n2c(=O)c3ccccc3n(CC(=O)NCCC3=CCCCC3)c2=O)c(OC)c1 | -11.4 | -12.2 | -3.3 | -0.5 | -26.5 | -25.1
O=C(Nc1cc(=O)[nH]c2nc(CCc3ccccc3)nn12)c1ccccc1 | -21.1 | 2.7 | -1.4 | -2.6 | 7.9 | -178.5
COc1ccc(C(=O)Nc2cccc(N3CCCCC3=O)c2)cc1 | -3.4 | 6.3 | 1.2 | 3.4 | 3.7 | 7.8
CCOC(=O)N1CCC(NC(=O)c2cn(-c3ccc(C)cc3)nn2)CC1 | 60.0* | 5.5 | -0.3 | -0.4 | 1.5 | x
CSc1ccc(Cl)c(C(=O)Nc2cccn3cnnc23)c1 | -67.4 | -17.7 | -12.2 | -18.1 | -96.7 | -204.7
Cc1ccc(Cl)cc1NC(=O)Cn1c(=O)n(CCc2ccccc2)c(=O)c2cccnc21 | 12.1 | 10.7 | 16.8 | 0.5 | 5.4 | -1.3
